Each structure is given as a SMILES string. Results filed as inconclusive are left out. The source made the active and inactive calls. The call rests on the fitted dose curve; in most records, active means well fitted inhibition curve with a large enough effect; inconclusive means small, poorly fitted or top-dose-only effect; inactive means no such curve, though single readings can be large or run the other way.
Potency means the concentration at half of the fitted maximal effect.

This assay is described as follows: BET inhibitor-based combinations targeting novel dependencies in MECOM-rearranged (r) AML: MV-4-11 cell line (AID 2202233). Further: nearly all actives have a fitted effect of over 45% in size. The following applies: MV-4-11 AML viability, CellTiter-Glo luminescence, 48 h; series mostly up to 46 µM. From the text:
Ecotropic viral insertion site 1 (EVI1) is located on chromosome 3q26.2 as part of the MECOM (MDS and EVI1 complex) locus. Under normal hematopoiesis, EVI1 is a regulator of hematopoietic stem cell maintenance and self-renewal and EVI1 levels decrease as the cells differentiate. In approximately 5-10% of de novo acute myeloid leukemia (AML) EVI1 is aberrantly expressed, including Chromosomal inv(3)(q21;q26.2) or t(3;3)(q21;q26.2) alterations (MECOM-r) that account for about 50% of AML with EVI1 overexpression 31. AMLs with high levels of EVI1 have a poor prognosis and an overall survival time averaging between 10-14 months. EVI1 overexpression confers resistance in leukemia cells, highlighting the need to develop new targeted therapies for EVI1 overexpressing AMLs. Here, we performed an unbiased chemical drug screening by evaluating the single agent activity of a collection of 2,480 oncology-focused, approved and investigational drugs (NCATS Mechanism Interrogation Plates, MIPE v5.0) against a panel of seven AML cell lines. These included four MECOM-r cell-lines (AML-191, AML-194, UCSD-AML1 and HNT-34) and three non-MECOM-r AMLs (MV4-11, OCI-AML3 and SET-2). Exploiting the mechanistic redundancy built in the library, we identified target-level sensitivities in MECOM-r AML cells and relative activity as compared to other AML subtypes.
A collection of 2480 mechanistically annotated dugs (MIPE v5.0) was used to screen four 3q26.2 rearranged AML cell lines and three non-3q26.2 rearranged AML cell lines. This library purposely exploits redundancy by including multiple inhibitors of key onco-targets, while simultaneously encompassing mechanistic diversity, targeting more than 800 distinct mechanisms of action. Briefly, cells were seeded in 5 uL of growth media using a Multidrop Combi dispenser into 1536 well white polystyrene tissue culture treated plates (Corning) at a density of 500cells/well. For each cell-line, for each of the 2480 drugs in MIPE v5.0 library, an 11-point dose curve was generated via a 1536 pin-tool. Plates were incubated for 48 hr at standard incubator conditions, covered by a stainless steel gasketed lid to prevent evaporation. Cell viability was determined by luminescence based, Cell Titer Glo assay (Promega). In detail, 3 uL of Cell Titer Glo were added to each well and plates were incubated at room temperature for 15 min with a stainless-steel lid in place. Luminescence readings were taken using a Viewlux (PerkinElmer) with a 2 s exposure time per plate. Compound dose-response curves were normalized to DMSO and empty well controls on each plate. Quantitative drug activity data from dose-response curves was determined utilizing area Under the Curve (AUC) and Z-transformed AUC (Z-AUC, a mean-centering transformation applied to each individual cell-line screened).
For the compound `CC(C)C1CCC(C(=O)N[C@H](Cc2ccccc2)C(=O)O)CC1` (stereo not given in full), the Potency entry is “inactive”. As for `Nc1nc(=S)c2[nH]cnc2[nH]1`, the figure is 0.296 µM (active); as for `N#CC(c1ccnc(NCCc2cccnc2)n1)c1nc2ccccc2s1` (stereo not given), 6.61 µM (active).

`NC(=O)/C(=C/n1cnc(-c2cc(C(F)(F)F)cc(C(F)(F)F)c2)n1)c1cncnc1`: the Potency was 0.186 µM (active).

Consider `CC(C)(C)c1[nH]cnc1/C=c1\[nH]c(=O)/c(=C/c2ccccc2)[nH]c1=O`, for which the Potency was 0.0833 µM (active). On to `CC(C)(C)C[C@H]1N[C@@H](C(=O)NC2CCC(O)CC2)[C@H](c2cccc(Cl)c2F)[C@@]12C(=O)Nc1cc(Cl)ccc12` (stereo not given in full), for which the Potency was 0.742 µM (active). `C[C@H]1C[C@@H](n2c(Nc3ccc(OC(F)(F)F)cc3)nc3cc(CCC(=O)O)ccc32)CC(C)(C)C1`: the Potency is 20.9 µM (active).

For `O=C(/C=C/c1ccc2ccc(C(F)(F)F)cc2n1)c1ccncc1`, the Potency is 1.05 µM (active). With `COc1cc(OC)cc(N2CCN(C(=O)Nc3nc4cc(F)ccc4nc3OC)CC2)c1` the figure was 0.934 µM (active). With `CCN1CCN(Cc2ccc(NC(=O)c3ccc(C)c(/C=C/c4cnc5[nH]ccc5c4OC)c3)cc2C(F)(F)F)CC1` the figure was 0.186 µM (active); with `Nc1nc2c(c(=O)[nH]1)N1CN(c3ccc(C(=O)N[C@@H](CCC(=O)O)C(=O)O)cc3)CC1CN2` (stereo not given in full), 1.05 µM (active).

As for `CCC(=O)Nc1cccc(Oc2nc(Nc3ccc(N4CCN(C)CC4)cc3OC)ncc2Cl)c1`, the Potency is 7.42 µM (active). On to `Cn1cc(CNCC2CCN(c3ncc(C(=O)NO)cn3)CC2)c2ccccc21`, for which the Potency was 0.0833 µM (active). With `O=C(O)C[C@H]1CCc2c1[nH]c1ccc(OCc3ccc(C4CCCC4)c(C(F)(F)F)c3)cc21` the figure was 5.9 µM (active). As for `CNC(=O)c1ccc(N2C(=S)N(c3ccc(C#N)c(C(F)(F)F)c3)C(=O)C2(C)C)cc1F`, the figure is 18.6 µM (active). As for `c1ccc(Cn2c(-c3ccc(OCC(C4CCNCC4)n4c(-c5ccccc5)nc5ccccc54)cc3)nc3ccccc32)cc1` (stereo not given), the figure is 8.33 µM (active); as for `C=CCN(/C=C1\C(=O)O[C@@H](COC)[C@]2(C)C1=C(O)C(=O)C1=C2[C@@H](OC(C)=O)C[C@]2(C)C(=O)CC[C@H]12)CC=C`, 20.9 µM (active); as for `OC1CCC([C@H](O)C[C@H]2c3c(F)cccc3-c3cncn32)CC1` (stereo not given in full), “inactive”.

Turning to `C=CC(=O)Nc1ccc2ncnc(Nc3cccc(Br)c3)c2c1`, the Potency is 7.42 µM (active). For `COc1ccc2c(c1)CC[C@@H]1[C@@H]2CC[C@]2(C)[C@@H](NCCCCCCN3C(=O)C=CC3=O)CC[C@@H]12`, the Potency entry is “inactive”. `Cc1ccc(-c2ccc(C)cn2)nc1`: the Potency entry is “inactive”. In the case of `C[C@@H]1CC(=O)Nc2cccc(-c3ccc4c(c3)c(-c3cnn(C)c3)nn4C)c2N1`, the Potency was 5.25 µM (active).

For `Nc1n[n+]([O-])c2ccccc2[n+]1[O-]`, the Potency was 13.2 µM (active). As for `O=C1S/C(=C\c2ccc(OCc3cccc(B(O)O)c3)cc2)C(=O)N1Cc1ccc(F)cc1`, the figure is 18.6 µM (active); as for `N#C/C(=C\c1ccc(O)c(O)c1)C(=O)NCc1ccccc1`, 14.8 µM (active). With `C=CC(=O)Nc1cccc(Oc2nc(Nc3ccc(N4CCN(C)CC4)c(F)c3)nc3[nH]ccc23)c1` the figure was 0.742 µM (active). With `Cc1ccc(-n2nc(C(C)(C)C)cc2NC(=O)NCc2cc(F)ccc2Oc2ccc3c(cnn3CCO)c2)cc1` the figure was 18.6 µM (active). Consider `O=C(N[C@H]1CCC[C@H](CO)C1)C1CCN(c2nc3cc(Cl)c(-c4ccc(Cl)cc4)cc3o2)CC1`, for which the Potency is 23.5 µM (active). With `CC(C)=CCC[C@](C)(O[C@@H]1O[C@H](CO[C@@H]2O[C@H](CO)[C@@H](O)[C@H](O)[C@H]2O)[C@@H](O)[C@H](O)[C@H]1O)[C@H]1CC[C@]2(C)[C@@H]1[C@H](O)C[C@@H]1[C@@]3(C)CC[C@H](O[C@@H]4O[C@H](CO)[C@@H](O)[C@H](O)[C@H]4O[C@@H]4O[C@H](CO)[C@@H](O)[C@H](O)[C@H]4O)C(C)(C)[C@@H]3CC[C@]12C` the entry was “inactive”; with `CN(C)C[C@@H]1CCn2cc(c3ccccc32)C2=C(C(=O)NC2=O)c2cn(c3ccccc23)CCO1`, 0.417 µM (active). With `COc1cc(N2CCN(C)CC2)ccc1Nc1ncc2c(n1)N(C)c1ccccc1C(=O)N2C` the figure was 1.32 µM (active); with `Cc1ncsc1-c1ccc([C@H](C)NC(=O)[C@@H]2C[C@@H](O)CN2C(=O)[C@@H](NC(=O)COCCCOCCNC(=O)C[C@@H]2N=C(c3ccc(Cl)cc3)c3c(sc(C)c3C)-n3c(C)nnc32)C(C)(C)C)cc1`, 0.0047 µM (active). With `CCCC[C@@H](C=O)NC(=O)[C@H](CC(C)C)NC(=O)OCc1ccccc1` the figure was 18.6 µM (active).

As to `CN(C)c1ccc(-c2nc3ncc(Cl)c(N4CCN(CC(=O)Nc5nccs5)CC4)c3[nH]2)cc1`, the Potency is 0.723 µM (active). With `COc1cc([C@@H]2c3cc4c(cc3[C@@H](O[C@@H]3O[C@@H]5CO[C@@H](c6cccs6)O[C@H]5[C@H](O)[C@H]3O)[C@H]3COC(=O)[C@H]23)OCO4)cc(OC)c1O` the figure was 0.0468 µM (active).

On to `COc1ccc(/C=C\c2cc(OC)c(OC)c(OC)c2)cc1O`, for which the Potency was 0.0132 µM (active). `Cc1nc(C)c(CN2CCN(C(c3ccc(F)cc3)c3ccc(F)cc3)CC2)nc1C`: the Potency was 18.6 µM (active).

As to `Cc1c(CN2CCC(Nc3ncnc4sc(CC(F)(F)F)cc34)CC2)ccc2c1cc(C#N)n2Cc1cn[nH]c1`, the Potency is 3.32 µM (active). With `N#Cc1ccc(COC[C@H]2O[C@@H](n3c(NCc4ccc(Cl)c(Cl)c4)nc4c(N)ncnc43)[C@H](O)[C@@H]2O)cc1` the figure was 14.8 µM (active); with `CC1=C(/C=C/C(C)=C/C=C/C(C)=C/C=C/C=C(C)/C=C/C=C(C)/C=C/C2=C(C)CCCC2(C)C)C(C)(C)CCC1`, 23.5 µM (active).

The values above are taken from PubChem BioAssay (NCATS).
